Test results taken from the supplement of paper PMC10338343.
± gives the standard deviation.

test system: EfPiwi piRISC loaded with L1MC piRNA (26 nt); assay: pre-steady-state target cleavage rate (min^-1); auxiliary factor: 500 nM Ephydatia muelleri Gtsf1; guide: L1MC piRNA 5'p-UAACUAAAUACUAUGCAAGCUGUAGG; MIWI and MILI are mouse PIWI proteins and EfPiwi is from a freshwater sponge; tags in brackets are library labels; higher = faster piRNA-guided slicing of the target
In short: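 A burst-and-steady-state fit was used to obtain the pre-steady-state cleavage rate. The input data were sequencing reads of uncleaved targets, normalised to depth and to weakly complementary targets, from a […] transcribed, DNA-blocked target RNA library mixed with 1 nM active affinity-purified piRISC holding one synthetic guide, with or without 500 nM GTSF1 partner protein, in HEPES–potassium acetate buffer at 33 °C for 0–8 or 0–960 min. Three trials were pooled and k3 was capped at 0.0001 min^-1.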

| Sequence | pre-steady-state target cleavage rate |
| --- | --- |
| UCCUGCUACAGCUUGCAUAGUAUUCUAGUUA | 0.0043 ± 0.002 |
| UCCUGGAUGUGCUUCAUAGUAUUUAGUUA | 0.00929 ± 0.0056 |
| UCCUGCUACAGCUUGCAUAGUUAUUAGAAA | 0.00309 ± 0.0025 |
| UCCUGCUACACUUGCAUAGUAUUUAGUUA | 0.00903 ± 0.0027 |
| UCCUGGUACAUGCUUGCAUAGUAUUUAGUUA | 0.0077 ± 0.0034 |
| UCCUGGAUGUCCUUGCCUAGUAUUUAGUUA | 0.00345 ± 0.002 |
| UCCUGGAUGUCCUUUGCAUAGUAUUUAGUUA | 0.00785 ± 0.0043 |
| UCCUGGAUGUCGAACCAGAGUAUUUAGUUA | < 0.0001 |
| UCCUGGUACAGCUUCCAUAGUAUUUAGAUA | 0.00221 ± 0.0016 |
| UCCUGGUACAGGUUGGAUAGUAUUUAGUUA | 0.00482 ± 0.0022 |
| UCCUGGAUCAGCUUGCAUAGUAAUUAGAUA | 0.00275 ± 0.0021 |
| UCCUGCUACAGCUUGCAUAGUAUAAAGUUA | 0.00347 ± 0.0022 |
| UCCUGGUACAGCUUGCGAUAGUAUUUAGUUA | 0.00543 ± 0.0019 |
| UCCUGCUACAGCUUCCAUAGUAUUUACAAA | 0.00279 ± 0.0021 |
| UCCUCCUACAGCUAGCAUAGUAAUUAGUUA | 0.00535 ± 0.002 |
| UCCUCCUACAGCUUGGUUAGUAUUUAGUAA | 0.00533 ± 0.0032 |
| UCCUGCUACAGCUUGCUUAGUAUUUAGAAA | 0.00409 ± 0.0022 |
| UCCUCCAACAGCUUGCAUAGUAUAUAGUUA | 0.00628 ± 0.0027 |
| UCCUGGAUGUGCUUGCAUAGUAUGUAGUUA | 0.00399 ± 0.0022 |
| UCCUGCUACACCUUGCAUAGUAUUAAGUUA | 0.00618 ± 0.0036 |

| Sequence | pre-steady-state target cleavage rate |
| --- | --- |
| UCCUGGAACAGCUUCCAUAGUAUUUAGAUA | 0.00228 ± 0.0017 |
| UCCUGGAUGUCGAACGUAUCUAUUAUCUUA | < 0.0001 |
| UCCUGGAACAGCUUGCAUAGUAUUUAGUA | 0.00384 ± 0.0024 |
| UCCUGGAUGAGCUAGCAUACUAUUUAGUUA | 0.00286 ± 0.002 |
| UCCUGGUUCAGCUUGCAUAGUAUUUAGUAA | 0.00696 ± 0.0035 |
| UCCUGGAUGUCGAACGUAUCUAUUUUCUUA | < 0.0001 |
| UCCUGGAUGUCCUUGCAUAGUAUUUAGUUC [g2:g19:cont:t1C] | 0.00867 ± 0.0028 |
| UCCUCCUACAUGCUUGCAUAGUAUUUAGUUA | 0.00449 ± 0.0018 |
| UCCUGCUACAGCUUGGAUAGUAAUUAGUUA | 0.00773 ± 0.0024 |
| UCCUGGAUGUCGAACGACAGUAUUUAGUUA | < 0.0001 |
| UCCUGGAUCAGCUUGCCUAGUAUUUAGUUA | 0.0512 ± 0.011 |
| UCCUCCUACAGUUGCAUAGUAUUUAGUUA | 0.0777 ± 0.021 |
| UCCUGCUACAGCUUGCAUUGUAUUUAGAAA | 0.00474 ± 0.0017 |
| UCCUCUUACAGCUUGCAUAGUAUUUAGUUA | 0.243 ± 0.061 |
| UCCUGCUACAGCUUGAAUAGUAUUUAGUUA | 0.0179 ± 0.0045 |
| UCCUGCUACAGCUUGCAUAGUAUUGUAGUUA | 0.00279 ± 0.0016 |
| UCCUGGAACACCUUGCAAAGUAUUUAGUUA | 0.00814 ± 0.0031 |
| UCCUGGUACAGCUUGCAUAGUAAUUAGUUA | 0.00654 ± 0.0025 |
| UCCUGGAUGAGCUUGCUUAGUAUUUAGUAA | 0.00265 ± 0.0025 |
| UCCUGCUACAGCUUCGAUAGUAUUUAGUAA | 0.00315 ± 0.0026 |
